Measurements: PubChem BioAssay AID504882 (Broad Institute, 2011)
In all, about 1,200 compounds went through this assay and about 290 (24%) were called active. Not shown: some 9% with an inconclusive outcome. The rule behind the calls is not given here. Not all results are given here. Measured potencies and affinities stand elsewhere.

Test: cytotoxicity in EBV lymphoblastoid cells, dose response, cytotoxicity control, cell-based, plate reader, cherry-picks, set 2 (AID 504882)
Details: EBV lymphoblastoid cells (LCL) viability; series mostly up to 19.5 µM

Row | SMILES | outcome
1 | O=C(O)c1cccc(Nc2ccnc(Nc3cccc(C(=O)O)c3)n2)c1 | inactive
2 | COc1ccc(Nc2oc(COc3ccccc3OC)nc2C#N)cc1 | inactive
3 | Cc1ccc(/C=C/C(=O)C2C(=O)c3ccccc3C2=O)cc1 | inactive
4 | COc1ccc(-c2nc(CS(=O)CC(=O)NCc3ccc(Cl)cc3)c(C)o2)cc1 (configuration not stated) | inactive
5 | O=C(NCc1ccccc1)c1cccc(COc2ccc3c(c2)CCC3)c1 | inactive
6 | CC(C)Oc1ccc(C2CC(=O)NC2=O)cc1 (configuration not stated) | inactive
7 | CCCCCc1ccc(-c2ccc(/C=C/C(=O)O)cc2)nc1 | inactive
8 | C(=N\Nc1ccc2ccccc2n1)/c1ccc2c(c1)OCO2 | inactive
9 | O=C(NCCOc1ccccc1)c1ccc2c(c1)OCO2 | inactive
10 | COc1ccc(/C=C2\SC(=O)N(CCCC(=O)Nc3ccc(C(=O)O)cc3)C2=O)cc1 | inactive
11 | N=c1c(-c2nc3ccccc3[nH]2)cc(C(=O)c2cccs2)nn1-c1ccccc1 | inactive
12 | Cc1cc(NC(=O)c2ccc(C)s2)n(-c2nc3ccccc3[nH]2)n1 | inactive
13 | CSc1ccccc1C(=O)N1CCC2(CC1)CC(=O)c1ccccc1O2 | inactive
14 | CS(=O)(=O)Nc1ccc(C2=NN(S(C)(=O)=O)C(c3ccccc3)C2)cc1 (configuration not stated) | inactive
15 | Cc1cccc(NC(=O)Nc2c(C)n(C)n(-c3ccccc3)c2=O)c1C | inactive
16 | CCc1ccccc1NC(=O)COC(=O)c1c(C)nsc1NC | inactive
17 | CCc1ccc(/C=C2\SC(=S)N(CCCC(=O)Nc3ccccn3)C2=O)cc1 | inactive
18 | CCN1CCN(Cc2ccc(NC(=O)c3ccc(C)c(NC(=O)c4ccno4)c3)cc2C(F)(F)F)CC1 | inactive
19 | CCN1CCN(Cc2ccc(NC(=O)c3ccc(C)c(NC(=O)c4nccn4C)c3)cc2C(F)(F)F)CC1 | inactive
20 | COC(=O)C(NS(=O)(=O)c1ccc(N2CCCC2=O)cc1)c1ccccc1 (configuration not stated) | inactive
21 | CC(=NNC(=S)N1CCCCCC1)c1cccc2cccnc12 | inactive
22 | O=C(CSc1nnc(-c2cccc(S(=O)(=O)N3CCOCC3)c2)n1C1CCCCCC1)NCc1ccccc1 | inactive
23 | N#CC(C#N)c1ccnc2ccccc12 | inactive

Row | SMILES | outcome
24 | CC(CCc1ccco1)N(C)S(=O)(=O)c1csc(C(N)=O)c1 (configuration not stated) | inactive
25 | CC1CCCN(C(=O)COC(=O)c2n[nH]c3ccccc23)C1 (configuration not stated) | inactive
26 | CCN(C(=O)c1cccc(NC(=O)c2ccccc2)c1)C1CCCCC1 | inactive
27 | Brc1cccc(CSc2nnc(-c3ccncc3)o2)c1 | inactive
28 | O=c1oc2ccccc2c(O)c1/C=N/c1ccccn1 | inactive
29 | CCc1nn2cc(-c3ccccc3)nc2s1 | inactive
30 | O=C(NCC1CCOCC1)c1ccc(OC2CCN(Cc3ccccn3)CC2)cc1 | inactive
31 | Cc1ccc(C(=O)Nc2cccc(C(F)(F)F)c2)cc1NC(=O)c1ccno1 | inactive
32 | COc1cnc(-c2ccccn2)nc1Sc1ccccc1Cl | inactive
33 | CCOc1ccc(NC(=O)CCc2nnc3ccc(N4CCC5(CC4)OCCO5)nn23)cc1 | inactive
34 | C[C@H](CO)N1C[C@H](C)[C@@H](CN(C)C(=O)NC2CCCCC2)Oc2c(NS(=O)(=O)c3cn(C)cn3)cccc2C1=O | inactive
35 | CC1=CC(=NOC(=O)/C=C/c2ccccc2)C=C(C)C1=O | inactive
36 | CCc1ccccc1N(CC(=O)NCc1ccco1)C(=O)c1snc(C(N)=O)c1N | inactive
37 | Oc1cccc(/C=N/NC(=S)NCCN2CCOCC2)c1O | inactive
38 | Cc1ccc(C(=O)Nc2cccc(C(=O)N/N=C/c3ccccc3F)c2)cc1 | inactive
39 | Cc1ccc(S(=O)(=O)N2c3ccccc3-c3c(ssc3=S)C2(C)C)cc1 | inactive
40 | Cc1ccc(S(=O)(=O)N2CCN(C(=O)COC(=O)COc3ccc(Cl)cc3)CC2)c(C)c1 | inactive
41 | O=C(Nc1nnc(N2CCCCCC2)s1)c1cc(-c2ccc(Br)cc2)on1 | inactive
42 | O=C(c1ccc(COc2ccccc2Cl)o1)N1CCCC1 | inactive
43 | Oc1c(N=NC(=S)Nc2ccccc2F)c2ccccc2n1Cc1ccc(F)cc1 | inactive
44 | COc1ccc(NC(=O)C2CCCN(S(=O)(=O)c3cccc4nonc34)C2)c(OC)c1 (configuration not stated) | inactive
45 | CC1=C(CC(=O)O)c2cc(F)ccc2C1=Cc1ccc(S(C)(=O)=O)cc1 | inactive
46 | Cc1cc(NCCCn2ccnc2)n2ncc(-c3ccccc3)c2n1 | inactive

Row | SMILES | outcome
47 | CSc1nc(C)nc2c1c(=O)n(C)c(=O)n2C | inactive
48 | Cc1ccc(S(=O)(=O)N2CCCCC2)cc1NC(=O)CNc1ccccc1N1CCCC1=O | inactive
49 | COc1ccc(Nc2oc(COc3ccc(Cl)cc3)nc2C#N)cc1 | inactive
50 | COCC(=O)N1CCC(Oc2ccc(C(=O)N3C[C@H]4CC[C@H]3C4)cc2)CC1 | inactive
51 | O=C(CCS(=O)(=O)c1ccccc1)Nc1nccs1 | inactive
52 | COc1ccc(OC)c(NC(=O)COc2coc(CN3CCc4ccccc43)cc2=O)c1 | inactive
53 | O=C(OCc1nc2ccccc2s1)[C@@H]1CCCN1S(=O)(=O)c1ccccc1F | inactive
54 | Cn1cccc1/C=C1\CC(C(C)(C)C)C/C(=C\c2cccn2C)C1=O (configuration not stated) | inactive
55 | COc1ccccc1-n1c(-c2ccccc2)n[nH]c1=S | inactive
56 | CC(=O)c1ccc(-n2nnnc2SCC(=O)N2CCc3ccccc3C2)cc1 | inactive
57 | CCN(Cc1ccncc1)C(=O)CCc1ccccc1 | inactive
58 | Cn1cccc1-c1cc(C(=O)N2CCc3c([nH]c4ccccc34)C2c2ccccn2)[nH]n1 (configuration not stated) | inactive
59 | Cc1ccc(CCNC(=O)Cc2ccc(NC3=NC4CS(=O)(=O)CC4S3)cc2)cc1 (configuration not stated) | inactive
60 | Cn1c(=O)c2ncn(CC(=O)O)c2n(C)c1=O | inactive
61 | CCOc1cc(C(=O)OC(C)C(=O)Nc2ncc(Cl)cc2Cl)ccc1OCC(=O)N1CCOCC1 (configuration not stated) | inactive
62 | CC(=O)N1c2ccc(S(=O)(=O)N3CCC(C(=O)N4CCN(c5ccc(Cl)cc5)CC4)CC3)cc2CC1C (configuration not stated) | inactive
63 | O=C1c2cccc3c(O)ccc(c23)C(=O)N1c1ccc(Cl)cc1 | inactive
64 | C/C(=N\NS(=O)(=O)c1ccc([N+](=O)[O-])cc1)c1cccs1 | inactive
65 | COc1cccc(/C=N/Nc2ncnc(N)c2[N+](=O)[O-])c1OC | inactive
66 | COc1cccc(-c2nc(NCc3ccccc3)c3ccccc3n2)c1O | inactive
67 | COc1cccc(C(=O)O/N=C(\N)c2ccccn2)c1OC | inactive
